# Pf Dd2 growth = qHTS Primary assay for Inhibitors of Plasmodium falciparum Dd2 growth in vitro; P. falciparum Dd2 growth, SYBR Green, 72 h; Potency, µM (highest dose often 28.9 µM), without a hit: at the highest dose activity, negative = inhibition, hits mostly inhibitors; hit rate 4.3% among 120,000; AID 1347417, 2020; active = well fitted inhibition curve with a large enough effect;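 also: plate controls were DMSO vehicle for no effect and reference drug for full effect; nearly all actives have a fitted effect of over 65% in size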
#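 Infected erythrocytes (Dd2, 0.3% parasitemia, 2.5% hematocrit final) are added to compound in RPMI-1640/Albumax II medium, grown 72 h at 37C in low oxygen, then lysed with saponin/Triton-X containing SYBR Green and read by fluorescence.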
# Starred values were filed as active, the others as inactive; i = inactive; [ ] = dose if it differs, or a comment. The full list was thinned out, with hits kept by preference. Potency is read from the fitted curve at half-maximal effect.
SMILES,Pf Dd2 growth
CCN(CC)C(=O)C[C@@H]1c2nc(NC(=O)CC(C)(C)C)sc2C[C@@H]2[C@](C)(CO)[C@H](O)CC[C@]21C,i
Cc1cnc(C2CCC2)n1CCNC(=O)c1cc(C2CC2)[nH]n1,-4%
COc1ccc(NC(=O)NC[C@H]2Cn3cc(-c4ccc(C)cc4)nc3CO2)cc1,2.5µM*
COC(=O)CNC(=O)C1=NOC2CN(C(=O)Nc3cccnc3)CC12 (centres undefined),22%
Cc1cn2nc(C(=O)NCc3ccccc3Cl)cc2c(N2CCCC2)n1,8.9µM*
CCn1cc(S(=O)(=O)N2CCCC(c3nc(-c4ccccc4)no3)CCNC(=O)CC2)cn1 (centres undefined),-19%
COCCCNC(=O)c1ccc(-n2c(-c3ccccc3)cc3c2CCCCC3)cc1,5µM*
COc1ccc2[nH]c(C[C@@H]3C[C@@H](C(C)C)[C@H](CNC(=O)c4cccnc4)C=C3C)nc2n1,11µM*
CCOC(=O)c1c(S(=O)(=O)N2CCC(C(=O)N3CCN(c4ccccc4F)CC3)CC2)c(C)n(C)c1C,i
OC[C@@H]1O[C@H](CNC2CCOCC2)[C@H](N2CCN(c3ccc(F)cc3)CC2)[C@@H]1O,-10%
O=C(NCCc1cnc[nH]1)c1ccc2nc(-c3ccc(F)cc3)cn2c1,10µM*
COC(=O)[C@@H]1Cc2c([nH]c3ccccc23)[C@H]2C[C@@H](NC[C@H]3CCCO3)C[C@@H](c3ccccc3F)N21,-9%
COc1ccc2c(c1)CN(Cc1ccc(C(F)(F)F)cc1)CC[C@H]1COC(=O)N21,i
CN1C(=O)c2cccn2CC1CNS(=O)(=O)Cc1ccccc1F (centres undefined),16%
O=C(c1ccccc1F)N1CCC(Cc2nc(C3CCOCC3)no2)CC1,17%
COC(=O)c1ccc(CSc2nc3c([nH]c4ccccc43)c(=O)n2-c2ccc(OC)cc2)o1,-10%
O=C(Nc1ccc(Cl)cc1)c1cc2n(n1)CC(c1ccc(Cl)cc1)OC2 (centres undefined),4%
CC(C)(C)OC(=O)N1CC(NCc2ccc(C(F)(F)F)cc2)C1,-7%
CCOc1ccc(NC(=O)c2sc3nc4n(c(=O)c3c2C)CCCC4)cc1,-9%
Cc1ccc(Cn2cc(C(=O)c3ccc4c(c3)OCO4)c(=O)c3cc(C)ccc32)cc1,10µM*
Cc1c(NC(=O)c2ccco2)cccc1C(=O)N1CCC2(CCNCC2)CC1,9%
c1cc(-c2cc(-c3ccc4cn[nH]c4c3)cn3cncc23)ccn1,-2%[44.1 µM]
Cc1ncccc1Oc1ncnc(-c2cc(N)nc3[nH]ccc23)c1C,-19%
O=C(C1CCCC1)N1CC2(CCCCN2CC2CC2)Cc2ccccc21 (centres undefined),-17%
c1ccc(CCCN2CC[C@H](c3nc4ccccc4[nH]3)C2)cc1,i
SMILES,Pf Dd2 growth
CCc1cccc(NC(=O)CN2CCCN(Cc3cccc(C)c3)S2(=O)=O)c1,28%
COc1ccc(-c2ccc3nc(-c4cc(F)cc(F)c4F)oc3c2)c(OC)c1OC,-6%
CCc1ccc2occ(CC(=O)N(Cc3ccc(N(C)C)cc3)C3CCS(=O)(=O)C3)c2c1 (centres undefined),-14%
CN(Cc1ccc(F)cc1)S(=O)(=O)c1cccc(C(F)(F)F)c1,-9%
O=S(=O)(c1ccc(Br)cc1)N1CCC(n2cnnc2C2CC2)CC1,0%
CCC(=O)N1CCc2cc(Br)cc(S(=O)(=O)N3CCN(c4cc(C)ccc4C)CC3)c21,5%
CCc1nc2c(c(-c3ccc(Cl)cc3)n1)CN(Cc1ccc(OC)cc1)CC2,11µM*
O=C(NCc1cccs1)c1cc2n(n1)CC(c1ccc3c(c1)OCO3)OC2 (centres undefined),i
CCc1nc2c(c(-c3ccc(Cl)cc3)n1)CCN([S+](=O)([O-])c1cccc(OC)c1)CC2,13µM*
COc1ccc(CNC(=O)c2cc(-c3ccc(C)cc3)nc3n[nH]c(-c4ccc(Br)cc4)c23)cc1,74%
COC(=O)c1ccc2nc(CO[C@H]3CN(Cc4ccc5ccccc5n4)C[C@H]3F)[nH]c2c1,8.9µM*
Cc1nc(C(C)C)sc1C(=O)N1CCC(=O)N(CC2CC2)C(C(C)C)C1 (centres undefined),-15%
CNC(=O)c1cccc(-c2cnc(Nc3ccccc3)c3c2CCO3)c1,-23%[44.1 µM]
O=C(Cn1nc2n(c1=O)CCCC2)Nc1cccc(Br)c1,50%
Cc1cn2nc(C(=O)N3CCC(NC(=O)c4cccc(C#N)c4)CC3)cc2c(=O)[nH]1,2.8µM*
Fc1ccccc1-c1nnc([C@H]2CCN(Cc3cccc(Cl)c3)C2)o1,-4%[44.1 µM]
CC(C)CCC(=O)N[C@@H]1CN(C)C[C@H]1CN(C)C,17%
CCN1CCC(N2CC[C@@H]3C(=O)NCCCCCCN(Cc4ccncc4)[C@@H]3C2)CC1,4%
CCc1ccc(-n2c(SCc3nc(-c4cc(OC)ccc4OC)no3)nnc2-c2ccccc2)cc1,11µM*
Cc1noc(-c2cccc(OC3CN(C(=O)c4cccc5[nH]ccc45)C3)c2)n1,i[5.79 µM]
COC[C@H]1CCCN1Cc1nc(C2(O)CCN(C)CC2)cs1,-18%[44.1 µM]
O=C1NCCC[C@@H]1NC(=O)[C@H]1CN(C(=O)c2cccs2)CCN1C(=O)c1cccs1,i
CNC(=O)[C@@H]1CN(C(=O)Cc2ccc(OC)c(OC)c2)C[C@H]1COC,-11%
CC(C)(C)NC(=O)N1CCCC1c1nc(CCOc2ccc(F)cc2)no1 (centres undefined),-12%
CC(=O)N1Cc2ccccc2NC(=O)C12CCNC2 (centres undefined),18%[44.1 µM]
SMILES,Pf Dd2 growth
Cc1cc(=O)n(CC(=O)Nc2ccc(Br)cc2)c(N2CCN(c3ccccc3)CC2)n1,-11%
Cc1ccc(C(=O)NCCC(=O)N2CC[C@@](C)(O)[C@@H](O)C2)cc1,12%
C[C@@H]1C(=O)O[C@H]2[C@H]1CC[C@@]1(C)Cc3sc(NC(=O)c4ccc(F)c(Cl)c4)nc3[C@@H](C)[C@H]21,11µM*
CCn1ccc(C(=O)N2CCOc3ccc(CCC(N)=O)cc3C2)n1,-23%
Cc1ccc(C)c(N2CCN(C(=O)CCS(=O)(=O)c3cc(Br)cc4c3N(C(=O)C3CC3)CC4)CC2)c1,11µM*
Cc1ccc(-c2cnc(C3CC3)o2)cc1S(=O)(=O)Nc1cccc(C#N)c1,-3%
O=C(Cc1cccc(F)c1)NCCC1CCN(C(=O)Nc2ccc(F)cc2F)CC1,-18%
COCCOCC(=O)N1CCC2(CC1)C(OC)CN2c1cccc(F)c1 (centres undefined),i
O=C(NC1CCN(Cc2ccccc2)CC1)C1CCc2ncc(-c3ccsc3)n2C1 (centres undefined),8.9µM*
CC(C)=CCN1CCN(C(=O)CCOc2ccccc2)[C@H]2CS(=O)(=O)C[C@H]21,-16%
CCN1c2cc(C(=O)N3CCN(c4ccccc4)CC3)ccc2C(=O)N2CCCCC21 (centres undefined),i
Clc1cccc(N2CCN(C3CCCN(CCCc4ccccc4)C3)CC2)c1 (centres undefined),i
Cc1ccc(CN2CCCCCNC(=O)CC2c2ccccc2)o1 (centres undefined),-4%
Cc1cc(C)n2nc(-c3ccc(Cl)cc3)nc2n1,i
CC(=O)NCCC(=O)N1CCOc2c(O)cc(-c3cccc(Cl)c3)cc2C1,i
Cc1cccc(C)c1NC(=O)Nc1csc2c1CCCC2,-16%
O[C@H]1COCCN(Cc2ccc(OC(F)(F)F)cc2)C1,-16%[44.1 µM]
CCN(CC)CCCNC(=O)Cn1ncc2c3ccccc3n(Cc3ccccc3)c2c1=O,-22%
Cc1ccc(C(=O)N2CCCC3(COc4ccccc4C(=O)N3)C2)cc1 (centres undefined),-9%[44.1 µM]
CN(C)c1cc(=O)c2ccnc(Nc3ccccn3)c2o1,-20%[44.1 µM]
COC(=O)C1CCCN1C(=O)c1c(C)oc2c1CN(Cc1ccc(C)cc1)CC2 (centres undefined),-27%
COCCNC(=O)[C@H]1C[C@H](Oc2cccnc2)CN1C(=O)Cc1cccc(OC)c1,1%
O=C1c2c(nc(COc3cc(F)cc(F)c3)n2Cc2ccccc2)NCCN1Cc1ccccc1,-21%
Cc1noc(C)c1CO[C@@H]1COCC[C@H]1NC1CSCCSC1,-12%

# High-throughput results: PubChem, National Center for Advancing Translational Sciences (NCATS)
